Rows were chosen to be rich in hits. Some 0.84% of all compounds tested hit in one or more screens of this group.
NR5A2 inv ag: NR5A2 inverse agonism in reporter assay; O00482; HEK293T StAR-luciferase reporter, LRH-1 transfected, 24 h; inhibition, % at 3.6 µM; hit rate 0.13% among 360,000;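 active = inhibition above the mean inhibition of all tested compounds plus 3 SD, cut at about 73% in these data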;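 note: 0% = DMSO wells and 100% = reporter-only cells lacking LRH-1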
SRC3 inh: human NCOA3 inhibition; Q9Y6Q9; hit rate 0.17% among 360,000; inhibition, % at 3.6 µM; HEK293 GAL4-SRC3 luciferase reporter, luminescence; AID 588352;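 active = inhibition above a per-campaign cutoff, the mean of all compounds plus 3 SD, cut at about 60% in these data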;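 note: 0% = DMSO-treated cells and 100% = gossypol-treated cells at 36 µM; higher means less SRC3-driven luciferase light from the GAL4 reporter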
SRC2 inh: inhibits human steroid receptor coactivator 2 | Q15596 | HEK293 GAL4-SRC2 luciferase reporter, luminescence | inhibition, % at 9 µM | hit rate 0.17% among 370,000 | AID 651957;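 active = inhibition above the mean inhibition of all tested compounds plus 3 SD, set per campaign, cut at about 52% in these data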;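 note: 0% = DMSO treated cells and 100% = cells given Gossypol at 36 µM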
COUP-TFII inh: blocks human COUP-TFII nuclear receptor. hit rate 0.7% among 370,000. inhibition, % at 8.6 µM. P24468. HEK293T NGFI-A luciferase reporter, luminescence. AID 686940;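 active = inhibition above a per-plate cutoff, mean inhibition of test wells between control levels plus 3 SD, cut at about 38% in these data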;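 note: cells cotransfected with COUP-TFII expression vector driving the NGFI-A reporter; 0% = median of COUP-TF2 test wells and 100% = reporter-only cells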
SRC1 inh: inhibitors of human steroid receptor coactivator 1 (SRC1). Q15788. hit rate 0.12% among 360,000. HEK293 GAL4-SRC1 luciferase reporter, luminescence. inhibition, % at 3.6 µM;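 active = inhibition above the campaign mean plus 3 SD, with each screening campaign given its own cutoff, cut at about 60% in these data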;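 note: 0% = DMSO treated cells and 100% = gossypol at 36 µM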
Target sequence (Q15788 whole entry, looked up, the tested form may be a part): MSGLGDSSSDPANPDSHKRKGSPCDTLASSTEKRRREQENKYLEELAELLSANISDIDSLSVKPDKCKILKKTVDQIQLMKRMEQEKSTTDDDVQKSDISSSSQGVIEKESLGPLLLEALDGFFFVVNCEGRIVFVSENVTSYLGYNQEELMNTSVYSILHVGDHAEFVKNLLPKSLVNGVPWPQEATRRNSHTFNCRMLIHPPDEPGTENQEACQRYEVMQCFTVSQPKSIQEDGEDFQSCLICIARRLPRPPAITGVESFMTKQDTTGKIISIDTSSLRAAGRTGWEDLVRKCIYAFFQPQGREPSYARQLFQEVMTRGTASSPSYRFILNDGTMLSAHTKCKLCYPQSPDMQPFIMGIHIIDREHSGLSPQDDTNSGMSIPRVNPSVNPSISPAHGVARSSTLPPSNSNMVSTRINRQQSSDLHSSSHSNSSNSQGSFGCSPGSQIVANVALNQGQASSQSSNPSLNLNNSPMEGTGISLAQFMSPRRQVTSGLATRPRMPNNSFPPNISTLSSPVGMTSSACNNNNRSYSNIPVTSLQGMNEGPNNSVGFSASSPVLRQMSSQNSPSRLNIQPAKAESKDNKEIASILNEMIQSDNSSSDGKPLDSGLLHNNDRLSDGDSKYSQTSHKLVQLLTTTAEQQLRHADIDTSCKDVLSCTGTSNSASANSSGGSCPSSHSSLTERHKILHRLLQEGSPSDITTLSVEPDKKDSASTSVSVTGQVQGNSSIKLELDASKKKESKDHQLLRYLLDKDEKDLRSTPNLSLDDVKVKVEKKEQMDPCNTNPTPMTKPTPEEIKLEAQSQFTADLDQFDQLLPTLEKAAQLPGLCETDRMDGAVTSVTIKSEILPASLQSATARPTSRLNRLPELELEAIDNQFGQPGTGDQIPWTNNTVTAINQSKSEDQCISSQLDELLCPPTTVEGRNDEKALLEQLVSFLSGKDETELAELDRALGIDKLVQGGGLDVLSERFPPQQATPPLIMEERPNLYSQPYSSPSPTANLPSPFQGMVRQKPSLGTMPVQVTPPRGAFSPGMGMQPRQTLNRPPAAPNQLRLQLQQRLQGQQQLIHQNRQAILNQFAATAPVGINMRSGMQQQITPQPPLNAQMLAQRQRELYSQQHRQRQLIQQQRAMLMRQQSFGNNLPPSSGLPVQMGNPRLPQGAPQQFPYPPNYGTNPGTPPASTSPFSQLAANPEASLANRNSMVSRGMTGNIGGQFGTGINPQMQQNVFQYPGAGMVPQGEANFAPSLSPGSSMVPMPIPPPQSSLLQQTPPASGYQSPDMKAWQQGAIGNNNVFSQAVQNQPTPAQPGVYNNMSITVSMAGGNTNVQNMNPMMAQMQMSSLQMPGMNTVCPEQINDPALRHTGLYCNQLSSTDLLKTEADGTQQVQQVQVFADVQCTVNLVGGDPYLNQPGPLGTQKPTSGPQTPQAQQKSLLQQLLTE
Gal4-VP16 ctr: VP16 inhibition counter-screen for COUP-TFII | shares compounds with COUP-TFII inh | inhibition, % at 8.5 µM | AID 687007 | hit rate 25% among 2,500 | HEK293 Gal4-VP16 luciferase reporter, luminescence; in the data active = inhibition above about 13%
NR2F2 inh conf: confirmation of human COUP-TFII (NR2F2) inhibitors. shares compounds with COUP-TFII inh. HEK293 NGFI-A luciferase reporter, luminescence. inhibition, % at 8.5 µM. hit rate 45% among 2,500. AID 687008;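 active = mean inhibition over three repeats above a set limit taken from the earlier primary screen, cut at about 38% in these data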;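 note: 100% = cells given the luciferase reporter alone without the COUP-TF2 vector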
Active calls of the source: *; / = no result given; ! = a repeat was not active.

SMILES	NR5A2 inv ag	SRC3 inh	SRC2 inh	COUP-TFII inh	SRC1 inh	Gal4-VP16 ctr	NR2F2 inh conf
CCC(Sc1nc(=O)cc(N)n1-c1cccc(C)c1)C(=O)Nc1cc(C)on1 (centres undefined)	15	18	-2	43*	11	-3	12
CC(C)(C)c1ccc(C2CC2C(=O)N/N=C\c2ccc[nH]2)cc1 (centres undefined)	89*	71*	-14	42*	23	0	64*
COc1ccc(C(=O)OCCN2CCN(C3CN(Cc4cn(Cc5ccccc5C(F)(F)F)nn4)S(=O)(=O)C3)CC2)cc1OC (centres undefined)	/	/	14	48*	/	0	17
CN(Cc1ccccc1)C(=O)c1ccc(NC(=O)Cc2ccc(NC(=O)C3CCCN(C(=O)C4CCC4)C3)cc2)cc1 (centres undefined)	-1	12	-1	10	2	/	/
COC(=O)[C@]12C[C@H](CC(=O)NCCc3ccccc3OC)C(=O)N(Cc3ccc(Cl)cc3Cl)C1=C[C@H](C(C)(C)C)O[C@@H]2C	/	/	-5	10	/	/	/
Cc1cccc(C)c1NC(=O)CN(C)C(=O)c1cccc(S(=O)(=O)N2CCN(c3ccccc3)CC2)c1	4	16	-6	23	-9	/	/
CN1CCN(c2ccc(CNS(=O)(=O)Cc3cccc(C(F)(F)F)c3)cc2)CC1	51	21	18	61*	37	-3	45*
CC1CCN(c2ccc(-c3cccc(NC(=O)C(F)(F)F)c3)nn2)CC1	0	12	42	41*	35	-1	33
CCC[C@H]1CN(c2ccccc2)C(=O)[C@@H]1CC(=O)NC	0	8	12	-7	-14	/	/
Cc1ccc(S(=O)(=O)N2CCN(c3ncnc4sccc34)CC2)cc1	20	15	22	50*	8	6	37
CCCCOC(=O)c1[nH]c2c(c1C)C(=O)CC(c1cc(OC)c(OC)c(OC)c1)C2 (centres undefined)	28	41	3	71*	31	12	63*
CC(C(=O)Nc1cccnc1)c1ccc([N+](=O)[O-])cc1 (centres undefined)	22	5	-5	-5	-9	/	/
c1ccc2sc(SCSc3nc4ccccc4s3)nc2c1	-45	1	-23	8	-51	/	/
CCOC(=O)Cc1csc(NC(=O)/C=C/c2cccc(Br)c2)n1	2	26	16	58*	14	-7	14
Cc1ccc(-n2c(C)cc(C(=O)COc3cccnc3[N+](=O)[O-])c2C)cc1	35	35	35	19	20	/	/
CCCC1CCC2(CCCN2CCOC(=S)Nc2ccccc2Br)CC1 (centres undefined)	/	/	/	26	/	/	/
O=C(Nc1cccc(S(=O)(=O)N2CCCCCC2)c1)c1ccc(Cl)nc1	6	11	21	41*	12	-2	5
S=C(NCC1CCCO1)N1CCN(c2cccc(Cl)c2)CC1 (centres undefined)	-9	22	2	23	10	/	/
CCCN1CCCCC(NC(=O)c2ccc3ccccc3c2)C1=O (centres undefined)	/	/	-28	3	/	/	/
O=C(/C=C/c1ccc(Cl)cc1)Nc1ccc(CN2CCOCC2)cc1	11	14	-49	57*	-14	-3	32
CCOc1ccc(Nc2nc(NCC3CCCO3)c3ccccc3n2)cc1 (centres undefined)	0	1	8	60*	-6	4	43*
CC1CNCCN1S(=O)(=O)c1cccc2cnccc12 (centres undefined)	-1	17	31	41*!	4	3	11
COc1cccc(OC)c1C(=O)OCC(=O)NCCNC(=O)COC(=O)c1c(OC)cccc1OC	-12	-12	-5	4	5	/	/
CC(OC(=O)c1snc(C(=O)NC2CCCCC2)c1N)C(=O)NC(C)(C)C (centres undefined)	22	2	20	3	2	/	/
C[C@@H]1CN([C@@H](C)CO)C(=O)CCCn2nncc2CO[C@H]1CN(C)C(=O)Nc1ccc(F)cc1	4	-3	5	13	1	/	/
SMILES	NR5A2 inv ag	SRC3 inh	SRC2 inh	COUP-TFII inh	SRC1 inh	Gal4-VP16 ctr	NR2F2 inh conf
O=C(Cn1cnc2ccccc21)Nc1ccc2c(c1)OCCCO2	10	5	10	39*	6	-24	9
CCN(CC)S(=O)(=O)c1cccc(C(=O)Nc2nc3cc4c(cc3s2)OCCO4)c1	5	23	16	58*	6	-9	32
O=C1Nc2ccccc2CN2C(=O)c3cc(Cl)ccc3NC(=O)C12 (centres undefined)	-2	20	9	2	6	/	/
CC(C)C[C@H](NC(=O)c1nccs1)C(=O)N1CCC[C@H]1C(=O)NCc1ccccc1	/	/	4	-19	/	/	/
CCN(CC)c1ccc(C(=O)NNC(=O)CCNC(=O)c2ccccc2)cc1	-12	-28	10	-5	-10	/	/
CCOC(=O)c1ccc(NC(=O)CN2CCc3ccccc3C2)cc1	-14	4	-5	-6	-5	/	/
COc1ccc(NC(=O)c2cccc(S(=O)(=O)N3CCN(c4ccccc4)CC3)c2)c(OC)c1	-3	-9	-2	14	-2	/	/
CCc1sc(C(=O)Nc2ccc(OC)c(S(=O)(=O)N3CCOCC3)c2)cc1C	14	12	22	2	-6	/	/
COC(=O)c1ccc(NC(=O)c2nc(S(=O)(=O)Cc3cccc(C)c3)ncc2Cl)cc1	11	-58	60*	40*	-81	46*	15
Cc1nc2ccccn2c1C(=O)NC1CCCc2ccccc21 (centres undefined)	27	19	18	42*	19	4	37
N#Cc1ccccc1COc1ccc(/C=C/C(=O)O)cc1	27	14	69*	68*	5	63*	51*
Clc1ccc(C[n+]2cc(-c3ccccc3)n3c2CCCCC3)c(Cl)c1	26	49	13	42*	-8	11	22
COc1ccccc1C(=O)O/N=C(\N)c1ccccn1	-125	-64	-15	-29	-201	/	/
O=C(CCc1c[nH]c2ccccc12)Nc1ccc(Nc2cccnc2)c(Br)c1	/	/	-8	12	/	/	/
CN1CCN(c2ccccc2NC(=O)c2ccc(-c3ccccc3[N+](=O)[O-])o2)CC1	27	1	-18	10	4	/	/
Nc1nc2c(ncn2[C@@H]2O[C@H](C(=O)NCCc3c[nH]c4ccccc34)[C@@H](O)[C@H]2O)c(=O)[nH]1	/	/	5	-1	/	/	/
O=C(Nc1cccc(Br)c1)c1ccc(Cl)c(S(=O)(=O)N2CCOCC2)c1	6	21	31	59*	17	-6	57*
Cc1c(CCC(=O)N[C@@H](CCCNC(N)=O)C(=O)O)c(=O)oc2cc3oc4c(c3cc12)CCCC4	-1	-1	68*	53*	11	29*	29
C#CCN(C[C@@H]1[C@@H](OC(=O)Nc2cccs2)[C@@H](OC(=O)Nc2cccs2)Cn2c(=O)ccc(=O)n21)S(=O)(=O)c1ccc(C)cc1	53	25	52	76*	14	25*	43*
CCOc1ccc2[nH]c3c(NCCc4ccc(OC)c(OC)c4)ncnc3c2c1	-1	16	-10	49*	-29	-11	5
COC(=O)c1c(-c2cccc3ccccc23)csc1NC(=O)Cc1ccc(OC)c(OC)c1	-3	11	10	41*	3	2	29
COC(=O)C1=C(C)N(Cc2ccccc2C(F)(F)F)C(=NCc2ccccc2)NC1c1cccc(C(F)(F)F)c1 (centres undefined)	/	/	-11	-12	/	/	/

Screening data as filed in PubChem.
